# Experimental data published in the supplement of paper PMC6992640.
# ± gives the standard deviation of the averaged measurements.
# Columns and labels:
# Test in all cases: cell viability (% of vehicle); higher = less cytotoxic
# Details in all cases: 10 µM; 72 h
# HCI01 = system: HCI01 (cells of a triple-negative basal-like breast cancer xenograft)
# HCI03 = system: HCI03 (cells of an ER-positive luminal breast cancer xenograft)
# HCI09 = system: HCI09 (cells of a triple-negative luminal androgen receptor type breast cancer xenograft)
# HCI11 = system: HCI11 (cells of an ER-positive luminal breast cancer xenograft)
# HCI13 = system: HCI13 (cells of an ER-positive luminal breast cancer xenograft)
# HCI16 = system: HCI16 (cells of a triple-negative basal-like breast cancer xenograft)
# UCD52 = system: UCD52 (cells of a triple-negative basal-like breast cancer xenograft)
# WHIM2 = system: WHIM2 (cells of a triple-negative basal-like breast cancer xenograft)
# WHIM30 = system: WHIM30 (cells of a triple-negative basal-like breast cancer xenograft)
# 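Also: PDX cells carrying CMV promoter-driven luciferase, viability read as total photon flux per second by IVIS imaging following D-luciferin, vehicle control 0.1% DMSO.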
SMILES,cell viability (HCI01),cell viability (HCI03),cell viability (HCI09),cell viability (HCI11),cell viability (HCI13),cell viability (HCI16),cell viability (UCD52),cell viability (WHIM2),cell viability (WHIM30)
CCCNC(=O)NS(=O)(=O)c1ccc(Cl)cc1 [Chlorpropamide],121 ± 28,113,73.9 ± 18,82.9,81.8 ± 25,105,92.5 ± 5.9,99.5 ± 14,104 ± 4.6
O=C(O)C1=COC(OC2OC(CO)C(O)C(O)C2O)C2C(CO)=CCC12 (stereo unspecified) [Geniposidic acid],99.5 ± 9.7,150,93.7 ± 17,95.6,107 ± 12,110,99.8 ± 10,94.3 ± 6,143.2 ± 0.61
CN(C)CCc1c[nH]c2ccc(Cn3cncn3)cc12.O=C(O)c1ccccc1 [Rizatriptan Benzoate],108 ± 11,118,137 ± 72,121,110 ± 21,106,102 ± 9.9,86.3 ± 21,124 ± 6.5
NC(CSCCCO)C(=O)O (stereo unspecified) [Fudosteine],91 ± 9.3,103,87.1 ± 7.6,94.5,107 ± 11,96.1,77.3 ± 4.8,112 ± 14,91.1 ± 8.5
CCC(C)n1ncn(-c2ccc(N3CCN(c4ccc(OCC5COC(Cn6cncn6)(c6ccc(Cl)cc6Cl)O5)cc4)CC3)cc2)c1=O (stereo unspecified) [Itraconazole],93.5 ± 38,81.2,56.7 ± 1.2,78.5,84.3 ± 4.1,129,68.6 ± 12,131 ± 17,94.7 ± 1.1
N#CC1CC2CC2N1C(=O)C(N)C12CC3CC(CC(O)(C3)C1)C2 (stereo unspecified) [Saxagliptin],95 ± 7.6,145,82.1 ± 5.7,89.2,85.7 ± 7,93.8,97.4 ± 5.6,123 ± 7.2,98 ± 2.8
CCN(CC)CCOC(=O)C(c1ccccc1)c1ccccc1.Cl [Adiphenine HCl],93.1 ± 17,129,99.2 ± 22,94.9,57.1 ± 3.2,110,92.2 ± 7.6,92.4 ± 9.5,117 ± 17
CN1C2=CC(=O)C(=NNC(N)=O)C=C2CC1S(=O)(=O)[O-].[Na+] (stereo unspecified) [Carbazochrome sodium sulfonate (AC-17)],99.8 ± 0.3,129,105.4 ± 0.44,94.6,81 ± 18,124,99 ± 19,99.4 ± 21,134 ± 9.7
NC(CO)(CO)CO.O=C(c1ccccc1)c1ccc2n1CCC2C(=O)O (stereo unspecified) [Ketorolac tromethamine salt],123 ± 15,174,146 ± 70,102,122 ± 26,131,145.6 ± 0.93,130 ± 15,116 ± 4.2
"CCCS(=O)(=O)Nc1ccc(F)c(C(=O)c2c[nH]c3ncc(-c4ccc(Cl)cc4)cc23)c1F [Vemurafenib (PLX4032, RG7204)]",118 ± 12,195,114 ± 7.1,98.3,106 ± 4.2,102,108 ± 1.8,102.2 ± 0.85,185 ± 5.3
O=C(O)c1ccc2c(c1)nc(Nc1cccc(Cl)c1)c1ccncc12 [CX-4945 (Silmitasertib)],115 ± 62,111,28.5 ± 13,137,192 ± 22,106,78 ± 8.1,99.48 ± 0.45,79.9 ± 14
Cl.NNc1nncc2ccccc12 [Hydralazine HCl],142 ± 22,131,113 ± 9.5,79.8,121 ± 7.1,180,162 ± 3.2,148 ± 5.5,151 ± 11
CCCCNc1cc(C(=O)O)cc(S(N)(=O)=O)c1Oc1ccccc1 [Bumetanide],109 ± 9.6,95.9,109 ± 8.9,92,89.5 ± 4,108,99 ± 1.3,78.6 ± 14,133 ± 26
COc1ccc2c(c1)c(CC(=O)OCC(=O)O)c(C)n2C(=O)c1ccc(Cl)cc1 [Acemetacin],108 ± 3.5,113,97.6 ± 29,97.4,111 ± 9,106,78.2 ± 5,86.9 ± 22,76.6 ± 11
N#CC1CCCN1C(=O)CNC12CC3CC(CC(O)(C3)C1)C2 (stereo unspecified) [Vildagliptin (LAF-237)],118.9 ± 0.29,125,88.7 ± 16,126,96.1 ± 17,114,121 ± 12,112 ± 1.5,141 ± 20
CCOc1nc2cccc(C(=O)O)c2n1Cc1ccc(-c2ccccc2-c2nn[nH]n2)cc1 [Candesartan],98 ± 5.4,122,93.6 ± 2.2,101,127.9 ± 1.2,109,82.15 ± 0.28,85.9 ± 7.9,112 ± 23
CN1C2CCCC1CC(NC(=O)c1nn(C)c3ccccc13)C2.Cl (stereo unspecified) [Granisetron HCl],116 ± 6.1,111,90.4 ± 1.8,97.6,96.2 ± 16,89.6,113 ± 3.7,88.1 ± 22,115 ± 16
CC(C(=O)O)c1ccc2c(c1)[nH]c1ccc(Cl)cc12 (stereo unspecified) [Carprofen],175 ± 51,107,112 ± 6,95.3,102.2 ± 0.8,138,113 ± 3.4,152 ± 30,117.4 ± 0.51
Cl.O=C1c2cccc3c2C(CCC3)CN1C1CN2CCC1CC2 (stereo unspecified) [Palonosetron HCl],86 ± 15,87.8,118 ± 38,94.8,100 ± 12,111,76.3 ± 4.4,82.6 ± 5.7,104 ± 8.2
